# Assay outcomes deposited in PubChem by National Center for Advancing Translational Sciences (NCATS).
# Pf Dd2 growth – qHTS Primary assay for Inhibitors of Plasmodium falciparum Dd2 growth in vitro; P. falciparum Dd2 growth, SYBR Green, 72 h; Potency, µM (titrated, usually from 28.9 µM), without a hit: at the top dose activity, negative = inhibition, most hits filed as inhibitors; 120,000 compounds, 4.3% hits; AID 1347417, 2020; active = well fitted inhibition curve with a large enough effect;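 also: plate controls were DMSO vehicle for no effect and reference drug for full effect; nearly all actives have a fitted effect of over 65% in size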
#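 Infected erythrocytes (Dd2, 0.3% parasitemia, 2.5% hematocrit final) are added to compound in RPMI-1640/Albumax II medium, grown 72 h at 37C in low oxygen, then lysed with saponin/Triton-X containing SYBR Green and read by fluorescence.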
# Numbers without * were called inactive; i = inactive; [ ] = another dose, or the depositor's remark. The entries come from a sample that favours hits as a whole. Potency is read from the fitted curve at half-maximal effect.
SMILES,Pf Dd2 growth
Cc1ccccc1CNC(=O)c1nnn2c1COC(c1ccc(Cl)cc1)C2 (stereo not given),i
COCC(=O)NC1CCC12CCN(C(=O)c1ccc(C#N)cc1)CC2 (stereo not given),1%
c1cnc2c(c1)nc1n2[C@@H](CNC2CCCCC2)COC1,14µM*
Cc1ccc(NC(=O)N[C@H]2C[C@@H](c3nc(-c4ccc5c(c4)OCO5)no3)N(C)C2)cc1,-11%[44.1 µM]
O=C(Nc1cccc(C(F)(F)F)c1)N[C@H]1CO[C@H]2[C@@H]1OC[C@@H]2n1nnnc1-c1ccc2c(c1)OCO2,i
Cc1ccc(C(=O)N2CCN(C3CCN(CCc4ccccc4)C3=O)CC2)cc1F (stereo not given),10µM*
Cc1noc(C)c1CCC(=O)N1C[C@@H](C)[C@@](C)(O)C1,-4%
CCC(NC(=O)c1ccc(C)c(NC(=O)C2CC2)c1)c1ncnn1CC (stereo not given),9%
Cc1cccc(-n2ncc3c(N4CCN(c5ccccc5)CC4)ncnc32)c1,44%
COc1ccc(N2CC(NC(=O)COc3cccc(C)c3)CC2=O)cc1OC (stereo not given),6%
O=C(N[C@@H]1CN(Cc2ccccc2)C[C@H]1CO)c1ccnnc1,9%
CC1(C)CN(Cc2cn(Cc3ccccc3)nc2-c2cc3ccccc3o2)CCO1,8.9µM*
COCCC(=O)N1C[C@H]2OC(=O)N(CCc3ccc(OC)cc3)[C@H]2C1,-9%
Cn1cc(S(=O)(=O)c2cccc(Cl)c2)c(=O)c2cc(F)c(N3CCCCC3)cc21,5%
CCc1cc(=O)n(CC(=O)N2CCN(c3ccccc3F)CC2)c(N2CCOCC2)n1,7.9µM*
CC(C)C(=O)N1CCC2(CCC(=O)N(CC3CC3)CC2)CC1,-7%
O=C1CCCCC(C(=O)NCc2ccc(Cl)cc2)N1 (stereo not given),11%
CCOc1ccc(NC(=O)Nc2cc3c(cc2N2CCCCC2)n(C)c(=O)n3C)cc1,-15%
COc1cccc(C(=O)NCC2CCCN(Cc3cnn(C)c3C)C2)c1OC (stereo not given),-4%
O=C1NCCCCCCN(Cc2ccncc2)[C@@H]2CN(C(=O)c3cccnc3)CC[C@@H]12,-16%
CN(C)C(=O)N1Cc2ccccc2OC2(CCN(C(=O)CCCNC(N)=O)CC2)C1,i
CC(C)NC(=O)N[C@H]1C[C@@H](Cc2cc(CN3CCN(c4ccccc4)CC3)on2)C1(C)C,10µM*
CNC(=O)c1noc(CN2CCCC(CCc3ccccc3C(F)(F)F)C2)n1 (stereo not given),-26%
CC[C@H]1CN(C(=O)C2CC2)CC[C@H]1CC(=O)N(C)CCC#N,-18%[44.1 µM]
O=C(Nc1ccc(F)cc1)[C@@H]1C[C@@H](c2cccc(C(F)(F)F)c2)N(CC2CCOCC2)C1,-36%
SMILES,Pf Dd2 growth
COc1ccc(CN2CCCC(c3nn(-c4ccc(Cl)cc4)c(=O)[nH]3)C2)cc1 (stereo not given),i
CCCCN(CC)CCCNC(=O)Cn1ncc2c3ccccc3n(Cc3ccccc3F)c2c1=O,4µM*
COc1ccc(C(=O)N2CCCC(c3nc(-c4cccnc4)no3)CCNC(=O)CC2)cc1 (stereo not given),-27%
COCCNC(=O)C1c2ccccc2C(=O)N(Cc2ccccc2)C12CCCC2 (stereo not given),-3%
CC1=C[C@@H](CNC(=O)C(C)C)[C@H](C(C)C)C[C@H]1Cc1nc2ncccc2[nH]1,-3%[44.1 µM]
CCOc1cccc(CNc2ccc(O)cc2)c1OCc1ccccc1Cl,i[5.79 µM]
Cc1oc(-c2cccc(Cl)c2)nc1CN1CCOCC1,2%
Cc1noc([C@H]2CCN(C(=O)NCc3ccccc3)C[C@H]2NC(=O)C2CC2)n1,i[5.79 µM]
O=C(N1CCN(S(=O)(=O)c2ccc3c(c2)CCC3)CC1)N1CC2CC(C1)[C@H]1CCCC(=O)N1C2 (stereo not given in full),i
Cc1cc2c(c(=O)n(-c3ccccc3)c(=O)n2CC(=O)N(C)c2ccccc2)n1C,9%
Cc1ccc(-c2onc(C)c2C)cc1S(=O)(=O)NC1CCCCC1,24%
O=C1c2[nH]nc(-c3ccccc3O)c2C(c2ccc(Cl)cc2)N1CCc1ccccc1 (stereo not given),8.9µM*
CCn1c(CN(C)Cc2nc3c(C)cccc3[nH]2)nnc1C1CC(N)C1 (stereo not given),-16%
CCOC(=O)c1c(C)n(-c2ccc(OC)cc2)c2ccc(OC(=O)COc3ccccc3)cc12,11µM*
CC(C)N[C@H]1C[C@@H](Cc2cc(CO)on2)C1(C)C,-16%[44.1 µM]
COc1cc(Cl)c(C)cc1NC(=O)c1cn(CC(C)C)c(=O)c2cc(OC)c(OC)cc12,0%
Cc1c(C(=O)NCc2ccccc2Cl)sc2nc(-c3ccc(F)cc3)cn12,i
COc1ccccc1CNC(=O)c1cc2cn(C3CC3)cc2s1,i
O=C(Cc1cccc(F)c1)N1CCC(Cc2nncn2-c2ccccc2)CC1,-9%
COCCOC1CCN(C(C(=O)O)c2cc(C)c(OC)c(C)c2)CC1 (stereo not given),4%
O=C(Cc1ccccc1F)Nc1ccc2c(N3CCCCC3)ncnc2c1,13µM*
Cc1cc(C)c2nc(N(Cc3cccnc3)C(=O)Cc3ccccc3)sc2c1,10µM*
CCOc1ccccc1NC(=O)N1CCCC(c2noc(COc3ccccc3)n2)C1 (stereo not given),5.6µM*
CCN(C(=O)Cn1cccc1-c1nc(-c2ccc(OC)c(F)c2)no1)c1ccccc1,i
COc1cccc(N2C(=O)NC(=NC3CCCCC3)C23CCN(C(=O)c2ccc(C(F)(F)F)cc2)C3)c1 (stereo not given),10%
SMILES,Pf Dd2 growth
COCCOC(=O)C1=C(C)N=C2SC=C(CC(=O)Nc3cccc(OC)c3)N2C1c1ccccc1 (stereo not given),-1%
CCc1cnc(C)nc1N1CCC(Oc2ccc3ccccc3c2)(C(=O)O)CC1,-9%
Cc1cnc(CC2CCN(C(=O)NC(C)C)CC2)n1Cc1ccc(F)cc1,i
Cc1ccccc1C(=O)N[C@H]1[C@H](O)[C@H](O)C[C@@H]1c1ccc(C(F)(F)F)cc1,3.5µM*
Cc1ccc2nc(CO[C@H]3CN(C(=O)c4ccccc4)C[C@H]3F)[nH]c2c1,i
O=C1NC(=NC2CCCCC2)C2(CCN(Cc3ccsc3)C2)N1c1cc(F)cc(F)c1 (stereo not given),6%
O=C(c1ccco1)N1CCC2(CC1)CC(N(Cc1ccc(F)cc1)C1CC1)CCO2 (stereo not given),2.8µM*
COCc1nc(-c2ccc(OC3CCN(Cc4ccc(C(F)(F)F)cc4)C3)cc2)no1 (stereo not given),i[5.79 µM]
O=C1CCN(S(=O)(=O)c2ccccc2)CCCN(C(=O)c2ccc3ccccc3n2)CCN1,11µM*
O=C(N[C@H]1C[C@H]2C(=O)NC[C@@H](CCC(=O)N3CCN(c4ccccn4)CC3)N2C1)c1ccccc1,6%
NC(=O)Cn1ccn2nc3c(c2c1=O)CCCC3,-6%
CCN1C(=O)c2ccccc2Sc2ccc(NC(=O)c3ccc(C#N)cc3)cc21,23%
Cc1csc(NC(=O)c2nc3c(o2)CCN(Cc2cccc(F)c2)CC3)n1,i
Cc1ccc(NC(=O)c2c(C)oc3ncnc(N4CCCCC4)c23)c(C)c1,17%
CCOc1ccc(N2CC(c3nc4ccccc4n3CCOc3ccc(CC)cc3)CC2=O)cc1 (stereo not given),-27%
Cc1ccc(C(=O)Nc2nc3n(n2)C(c2ccc(F)cc2)C=C(c2ccccc2)N3)cc1 (stereo not given),6.3µM*
COCCn1c(=O)[nH]c2cc(C(=O)N3CCN(c4ccccc4)CC3)ccc2c1=O,-5%
CCn1c(COc2ccc(C)nc2)nnc1C1CC(N)C1 (stereo not given),-26%
O=C(NCc1ccc(F)cc1)C1CCN(c2cn[nH]c(=O)c2)C1 (stereo not given),-3%
COc1ccc(-c2ccc3ncc(Nc4ccc(C(N)=O)cc4)n3n2)cn1,i
